Several values for one entry are separate records, joined by “and”; a condition that tells them apart may be missing. Equal values may be shown once. The campaign covered roughly 290,000 compounds. About 3,000 (1%) were called active. Many of the other results were omitted from the sample, so actives are more common in it than they were. A number with no mark means an inactive call. Rule as the data show it: active = inhibition mostly above about 36% (no sharp cut-off); inactive = mostly below about 34%.
Assay: inhibition of NOD1-driven NF-kB reporter – cell-based, luminescence, uHTS, primary screen (AID 1578);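 also: HEK-293T reporter cells stimulated with the NOD1 agonist gamma-tri-DAP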
Settings: NOD1-driven NF-kB luciferase reporter cells, at 4 µM, hits give high values
Work on `Cc1nc2cc(C(F)(F)F)ccc2n1C1CCN(Cc2nnnn2CCc2ccccc2)CC1` yielded an inhibition of -27.2%. Compound `O=C(Nc1ccccc1)c1cccn(Cc2ccccc2)c1=O` has an inhibition of 23%. In the case of `CCOC(=O)c1[nH]ncc1CN1CCCC(C(=O)c2cccc(Cl)c2)C1` (centres undefined), the inhibition is reported as -5.2%. Compound `CC12CC[C@H]3[C@@H](CCC4(O)C[C@H](O)CCC34/C=N/NC(=O)c3ccccc3F)C1(O)CCC2C1=CC(=O)OC1` (some centres undefined) has an inhibition of -9.8%. For `O=[N+]([O-])c1ccccc1CNCCc1c[nH]c2ccccc12`, the inhibition was -15.3%. `O=C(Cc1ccccc1)N1CCN(Cc2cccc(Br)c2)CC1` gave an inhibition of 0.2%. In the case of `O=C(/C=C/c1ccccc1)NCCc1cnc[nH]1`, the inhibition is reported as 32.6% (active). For `O=C(CN1CC=C(c2ccccc2)CC1)Nc1c(Cl)cccc1Cl`, the inhibition was 30.6%. In the case of `O=C(CN1CCCC1)Nc1ccc(Cl)cc1C(=O)c1ccccc1`, the inhibition is reported as -5.6%. `Cc1cccn2c(NCC3CCCO3)c(C(C)C)nc12` (centres undefined) showed an inhibition of 2.9%. Work on `COC(=O)C1=Nc2ccccc2/C1=C\c1c(O)n(-c2ccc(OC)cc2)c(=O)[nH]c1=O` yielded an inhibition of 9.9%. In the case of `Fc1cccc(CN2CCN(c3ccc(Cl)cc3)CC2)c1`, the inhibition is reported as -10.4%. In the case of `CCC(=NCCCn1ccnc1)c1c(O)n(-c2ccc(OC)cc2)c(=O)[nH]c1=O`, the inhibition is reported as -8.6%. `Cc1cc(/C=C2\C(=O)NC(=O)N(C)C2=O)c(C)n1-c1ccc2c(c1)OCO2` showed an inhibition of -6.1%. `Cc1c(N=Nc2c(O)n(-c3ccc(Br)cc3)c(=O)[nH]c2=O)c(=O)n(-c2ccccc2)n1C` gave an inhibition of -1.1%. `COc1ccc(-n2nc(C(=O)NCC(=O)N3CCC4(CC3)OCCO4)c3ccccc3c2=O)cc1` showed an inhibition of -47.4%. `C[C@H]1CCCC(=O)CCCCCc2cc(O)cc(O)c2C(=O)O1` showed an inhibition of 10.7%. For `COc1cccc([C@@]2(O)CCCC[C@@H]2CN(C)C)c1`, the inhibition was -1.9% and 1.4%. Compound `CC(C)(C)NC(=S)/N=C(\N)N[N+](=O)[O-]` has an inhibition of -21.7%. For `CCc1ccccc1NC(=O)N1C[C@H]2C[C@@H](C1)c1cccc(=O)n1C2`, the inhibition was 54.5% (active). Work on `O=c1cccc2n1CC1CC2CN(Cc2c(F)cccc2Cl)C1` (centres undefined) yielded an inhibition of -7.2%. In the case of `Cc1cccc(C)c1NC(=O)c1cccn(Cc2ccc3c(c2)OC(F)(F)O3)c1=O`, the inhibition is reported as 21.8%. `Cc1csc(=N)n1Cc1ccccc1` gave an inhibition of -19.9%. Work on `CNCC(C)c1ccccc1` (centres undefined) yielded an inhibition of -8.7%. For `Cc1cc(C=C2C(=O)NC(=S)NC2=O)c(C)n1-c1ccc2c(c1)OCO2`, the inhibition was 104% (active). For `S=C(NCCc1ccccc1)NCCc1cnc[nH]1`, the inhibition was 0.7%. In the case of `CC(C)c1oc(=O)cc2c1[C@@H](O)[C@H]1OC(=O)[C@@]3(C)C[C@@H](O)[C@@H](O)[C@@]2(C)C13` (some centres undefined), the inhibition is reported as 96.2% (active). `O=C(COc1ccccc1)NCCc1cnc[nH]1` gave an inhibition of 3.5%. With `CC1CCC(C(C)C)C(OC(=O)COC(=O)c2ccccc2N)C1` (centres undefined) the inhibition was 79.2% (active). `Cc1[nH]c2ccccc2c1C(=O)C(=O)N1CCC2(CC1)OCCO2` showed an inhibition of -23.7%. For `CC(C)c1ccc(NC(=O)CCNC(=O)N2C[C@H]3C[C@@H](C2)c2cccc(=O)n2C3)cc1`, the inhibition was -6.2%. For `CCC(=NCCO)c1c(O)n(-c2ccccc2)c(=O)[nH]c1=O`, the inhibition was 11.4%. With `C=CCn1c(O)c(/C=C2/C=CC=N2)c(=O)[nH]c1=O` the inhibition was -27.6%. With `CCCCn1c(O)c(/C=C2/C=CC=N2)c(=O)[nH]c1=O` the inhibition was -7.3%. In the case of `C=C(C=O)C[C@@H]1C[C@H](O)C2OC3C[C@]4(C)OC5/C=C\CC6OC7C(CC=CCC6OC5CCCC4OC3CC2O1)OC1CC2OC3CC(=O)OC3C[C@@H](C)C[C@@]2(C)OC1C[C@@H]7C` (some centres undefined), the inhibition is reported as 76% (active). Compound `CC(C)Oc1ccc(CCN)cc1Cl` has an inhibition of -19.6%. In the case of `CC(C)Sc1nnc([C@@H](N)Cc2c[nH]c3ccccc23)o1`, the inhibition is reported as -2.5%. `CN1CCN(Cc2cc(C(C)(C)C)c(O)c(C(C)(C)C)c2)CC1` showed an inhibition of 16.1%. With `Cc1nc2cc(C(F)(F)F)ccc2n1C1CCN(Cc2nnnn2Cc2ccc3c(c2)OCO3)CC1` the inhibition was 62.6% (active). In the case of `O=c1[nH]c(=O)n(Cc2ccccc2Cl)c(O)c1/C=C1/C=CC=N1`, the inhibition is reported as 47.1% (active). For `CC1(C)C[C@H]2C=C(C=O)[C@]3(C=O)C[C@]3(C)[C@H]2C1`, the inhibition was 106% (active). `O=C(CCCc1ccccc1)NCCc1cnc[nH]1` gave an inhibition of -15.9%. In the case of `O=C1CC(c2ccccc2)CC(O)=C1C=NCCN1CCN(C(=O)Cc2ccccc2)CC1` (centres undefined), the inhibition is reported as 8.5%. Work on `O=P(Nc1ccccc1)(Nc1ccccc1)Oc1ccccc1` yielded an inhibition of -0.3%. Compound `O=c1c2ccccc2nc(-c2ccccc2)n1-c1ccccc1O` has an inhibition of -8.3%. With `Cc1nc2cc(C(F)(F)F)ccc2n1C1CCN(Cc2nnnn2Cc2cccs2)CC1` the inhibition was -21.1%. Compound `COC(=O)C1CN(C#N)N(c2ccc(Cl)cc2)C12c1ccccc1-c1ccccc12` (centres undefined) has an inhibition of -10.3%. For `COC(=O)C[C@]1(C(=O)OC)CN(C#N)N(c2ccc(Cl)cc2)C12c1ccccc1-c1ccccc12`, the inhibition was 91.6% (active). In the case of `CC(C)c1ccc(N2C(=O)NC(=O)/C(=C\C=C\c3ccco3)C2=O)cc1`, the inhibition is reported as 78.9% (active). Compound `CC(C)c1ccc(N2C(=O)NC(=O)/C(=C/C=C/c3ccco3)C2=O)cc1` has an inhibition of 56.9%. With `O=C1NC(=O)N(CCc2ccc(F)cc2)C(=O)/C1=C/C=C/c1ccccc1` the inhibition was 42.2% (active). In the case of `COC(=O)[C@@H]1[C@@H](C(=O)OC)C2(c3ccccc3-c3ccccc32)N(c2ccc(Cl)cc2)N1C#N`, the inhibition is reported as -7.2%. `COc1ccc(CCN(C)Cc2ccc(F)cc2F)cc1OC` showed an inhibition of -4.5%. In the case of `Cc1cccc(NP(=O)(Oc2ccccc2)Oc2ccccc2)c1C`, the inhibition is reported as -22.3%. For `Cc1ccccc1-n1c(O)c(C=NCCN2CCOCC2)c(=O)[nH]c1=O`, the inhibition was -5.7%. `O=C(Nc1ccc(Cl)cc1C(=O)c1ccccc1)c1ccc(Br)o1` showed an inhibition of 37.5%. In the case of `O=[N+]([O-])c1ccc(NCc2ccc(Cl)cc2)c2ccncc12`, the inhibition is reported as 37% (active). Compound `COc1ccc(N=Cc2c(O)n(C)c(=O)n(C)c2=O)cc1` has an inhibition of -13.4%. In the case of `O=c1[nH]c(=O)n(-c2ccccc2)c(O)c1N=Nc1ccc(Br)cc1`, the inhibition is reported as 60.1% (active). `CC(=O)N1N=C2C3CCN(CC3)C2C1c1ccc(C)cc1` (centres undefined) showed an inhibition of -23.8%. With `CC1CCC(C(C)C)C(OC(=O)Cn2c(COc3ccccc3)[n+](C)c3ccccc32)C1` (centres undefined) the inhibition was -12.8%. `Cc1cc(C=C2C(=O)NC(=O)NC2=O)c(C)n1-c1ccc2c(c1)OCO2` gave an inhibition of 55.3%. Compound `Cc1nn(Cc2ccccc2Cl)c(Cl)c1C(=O)OCC(=O)NCc1ccco1` has an inhibition of 2.8%. In the case of `O=[N+]([O-])c1ccc(N2CCCNCC2)c2ncccc12`, the inhibition is reported as -0.2%. With `CC(C)C(=O)Nc1nnc(CCN(CCc2nnc(NC(=O)C(C)C)s2)[N+](=O)[O-])s1` the inhibition was 0.8%. For `O=C(CN1CC(c2ccccc2)CC1=O)Nc1ccc(F)cc1` (centres undefined), the inhibition was -14.5%. `COc1ccc(CC2(CCc3ccncc3)C(=O)NC(=O)NC2=O)cc1` showed an inhibition of -26.1%. With `COc1ccc(OC)c(NP(=O)(Oc2ccccc2)Oc2ccccc2)c1` the inhibition was -6.6%. Compound `COc1ccccc1OCCCn1cc(C(=O)c2ccco2)c2ccccc21` has an inhibition of 3.3%. `Cc1ccc(OCC(=O)N2CCN(C3CCC(c4ccccc4)CC3)CC2)cc1` (centres undefined) showed an inhibition of -32.4%. In the case of `O=C1CN(C(=O)CN2CCCCC2)C(c2ccccc2)c2cc(Br)ccc2N1` (centres undefined), the inhibition is reported as -24.1%. `COc1ccc(CNCCc2c(C)[nH]c3ccc(OC(F)(F)F)cc23)c(OC)c1` gave an inhibition of 5.5%. With `CC1CCC(C(C)C)C(OP(N)(=O)c2ccccc2)C1` (centres undefined) the inhibition was 12.7%. Work on `O=C(Nc1cccc(C(F)(F)F)c1)c1cccn(Cc2ccc3c(c2)OC(F)(F)O3)c1=O` yielded an inhibition of 35.6%. With `O=C(Nc1ccc(C(F)(F)F)cc1)c1cccn(Cc2ccc3c(c2)OC(F)(F)O3)c1=O` the inhibition was 59.7% (active). `CN(C)CC1CSCCC1(O)c1ccccc1` (centres undefined) showed an inhibition of -5.3%. For `CC(C)(C)c1cc([N+](=O)[O-])cc(C(C)(C)C)c1O`, the inhibition was 67.8% (active). `CCOP(=O)(OCC)c1cc(C)c(O)c(C(C)(C)C)c1` showed an inhibition of -1.1%. Compound `CCOc1ccccc1Oc1coc2cc(OC(=O)N(C)C)ccc2c1=O` has an inhibition of 0.4%. Work on `c1ccc2c(c1)CNc1ccccc1O2` yielded an inhibition of -9%. In the case of `CN1CCC(c2c[nH]c3ccccc23)C1` (centres undefined), the inhibition is reported as 34.9% (active). With `CNc1ccc2oc(C[C@H]3O[C@@]4(CC[C@H]3C)O[C@H]([C@H](C)C(=O)c3ccc[nH]3)[C@H](C)C[C@H]4C)nc2c1C(=O)O` the inhibition was 76.2% (active). Compound `COc1ccc(CC(=O)N2C[C@H]3C[C@@H](C2)c2cccc(=O)n2C3)cc1` has an inhibition of 24.2%. Work on `CC12CC[C@H]3[C@@H](CCC4(O)C[C@H](O)CCC34/C=N/NC(=O)c3ccccc3O)C1(O)CCC2C1=CC(=O)OC1` (some centres undefined) yielded an inhibition of 4.5%.

Reference: PubChem BioAssay AID1578 (Sanford-Burnham Center for Chemical Genomics, 2009)
